From the supplement of paper PMC8269313

Test system: 4T1
Assay: % inhibition of 4T1 cell number vs DMSO control; higher = stronger growth inhibition
Settings: 1 µM, 3 days
In short: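 In 96-well imaging plates whose edge wells went unused, 3000 4T1-H2B-GFP mouse breast cancer cells per well were seeded in 2% FBS medium onto plastic, denuded lung matrix, mCAF1 fibroblast-derived matrix, Matrigel (15 μg/mL) or 0.2% gelatin. Sixteen hours on, kinase inhibitors went in at 1 μM final for 3 days before formalin fixation, DAPI staining and imaging on an INCell Analyzer 2200. Counting of GFP-positive nuclei gave cell numbers, from which percent inhibition relative to control was derived.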

[1] = substrate: lung fibroblast-derived matrix
[2] = substrate: mCAF1 fibroblast-derived matrix

Row | Structure (SMILES) | % inhibition of 4T1 cell number (substrate: Matrigel) [%] | % inhibition of 4T1 cell number (substrate: gelatin) [%] | % inhibition of 4T1 cell number [1] [%] | % inhibition of 4T1 cell number [2] [%] | % inhibition of 4T1 cell number (substrate: plastic) [%]
1 | COc1ccc2c(c1)/C(=C/c1cnc[nH]1)C(=O)N2 | 24.5 | 50.7 | 8.25 | 17.6 | 17.3
2 | COc1ccc2c(c[n+](C)c3c4cc5c(cc4ccc23)OCO5)c1OC [Chelerythrine Chloride] | 20 | -43 | 4.48 | 8.26 | -4.98
3 | O=C1NC(=O)c2c1c1c3ccccc3n3c1c1c2c2ccccc2n1[C@H]1CC[C@@H]3O1 | 30 | 44.2 | -1.14 | 29.4 | 87.4
4 | O=[N+]([O-])/C=C/c1ccc2c(c1)OCO2 [Syk Inhibitor III] | -4.15 | -72.6 | -12.2 | -33.4 | -19.4
5 | O=S(=O)(c1c(O)c(Cl)cc(Cl)c1Cl)c1c(O)c(Cl)cc(Cl)c1Cl [p38 MAP Kinase Inhibitor IV] | -24.4 | 7.41 | -2.09 | 31.2 | -30.3
6 | CC(C)(C)c1cc(C=C(C#N)C#N)cc(Br)c1O | 46.6 | -2.78 | 2.02 | 0.929 | 35.7
7 | COC(=O)[C@]1(O)C[C@@H]2O[C@@]1(C)n1c3ccccc3c3c4c(c5c6ccccc6n2c5c31)C(=O)NC4 [K-252a, Nocardiopsis sp.] | 87.4 | 91.8 | 2.02 | 98.1 | 91.5
8 | NC(=NN=Cc1ccc(-c2cccc([N+](=O)[O-])c2)o1)N[N+](=O)[O-] [ERK Inhibitor III] | 24.7 | 24.5 | -2.29 | -12.4 | 41.4
